Screen size: about 48,000 compounds; about 160 (0.33%) were called active. The sample holds actives, similar compounds and a random draw of the others, so the mix is not that of the screen. A number with no mark means an inactive call.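 The calls were made as follows: active = survival measured by cellular ATP above 50% at 15 µg/ml in the first screen; inactive = the rest.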

A short description of this assay: protection against thapsigargin ER stress killing – CSM14.1 cells, ATP luminescence, primary screen (AID 1010).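 Also: cell death triggered by about 15 µM thapsigargin; ATP read 24 h after thapsigargin was added; plate controls were thapsigargin with DMSO for no effect and DMSO without thapsigargin for full effect.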 The following applies: CSM14.1 thapsigargin ER stress survival, stronger effect = higher value, screened at 15 µg/mL (by protocol).
Turning to `O=C(NC(CO)(CO)CO)c1cccc(-c2ccc(O)cc2)c1`, the relative survival (cellular ATP) is -1.2%.
With `Cn1cc(/C=C2/SC(=S)N(c3ccccc3)C2=O)c2ccccc21`, the relative survival (cellular ATP) was 6.8%.
Take `C/C(Cn1nnc([N+](=O)[O-])n1)=N/NC(=O)Cc1ccccc1`: the relative survival (cellular ATP) is -8.3%.
Take `CCOCCOC(=O)c1ccc(NC(=O)c2ccccc2C)cc1`: the relative survival (cellular ATP) is 7.2%.
For `CCCOc1ccc(/C=C2\C(=O)NN(c3ccccc3)C2=O)cc1OC`, the relative survival (cellular ATP) was 4.3%.
The figure for `CCN(CC)c1ccc(Nc2nc(-c3sc(C)nc3C)cs2)cc1` is 49.2%; for `Cc1ccc(N(Cc2c(O)ccc3ccccc23)C(=O)c2cccc([N+](=O)[O-])c2)cc1` it is -2.5%.
For the compound `O=C(Nc1nc(-c2ccc3ccccc3c2)cs1)c1ccc(Cl)cc1[N+](=O)[O-]`, the relative survival (cellular ATP) is 2%.
Regarding `COc1cc(OC)cc(C(=O)Nc2ccc3nn(-c4ccc(F)cc4)nc3c2)c1`, the relative survival (cellular ATP) was 4%.
Consider `CCOC(=O)C(=Cc1ccc(-c2cccc(Cl)c2Cl)o1)C(=O)OCC`, for which the relative survival (cellular ATP) was 5.9%.
Consider `Cc1ccc([N+](=O)[O-])cc1NC(=O)C12CC3CC(CC(C3)C1)C2`, for which the relative survival (cellular ATP) was -1.4%.
The figure for `CC(=O)c1c(-c2ccccc2)c2cc(C)ccc2[nH]c1=O` is -1.1%; for `CS(=O)(=O)N1CCN(Cc2ccc(Br)cc2)CC1` it is -1.6%; for `CCCN1C(=O)c2ccccc2NC1c1ccc(O)c(OC)c1` (stereo not drawn) it is -2.6%.
`O=C(NCc1cccnc1)c1cnn2c(C(F)(F)F)cc(-c3cccs3)nc12`: the relative survival (cellular ATP) is 2.5%.
Regarding `O=C(O)CCCNC(=O)c1ccccc1NC(=O)c1ccccc1`, the relative survival (cellular ATP) is 7.8%.
Turning to `CC(=O)N1C(=O)c2cccc3cccc1c23`, the relative survival (cellular ATP) was 17.3%.
For `COc1ccccc1-n1cnc2cc(NC(=O)c3ccccc3)ccc21`, the relative survival (cellular ATP) is 97.4% (active).
As for `Cc1ccc(C(=O)Nc2ccc(NC(=O)c3ccccc3)cc2)cc1S(=O)(=O)N1CCOCC1`, the relative survival (cellular ATP) is 5%.
Consider `COc1cc(NC(=O)c2cc(Cl)c(OC)c(Cl)c2)ccc1NC(=O)c1ccco1`, for which the relative survival (cellular ATP) is -1.3%.
Regarding `COC(=O)C1=C(C)NC2=C(C(=O)CC(c3ccc(OC)c(OC)c3)C2)C1c1ccccc1OCc1ccccc1` (stereo not drawn), the relative survival (cellular ATP) was 60.6% (active).
On to `CC1=C(C(=O)Nc2ccccc2)C(c2ccc3c(c2)OCO3)NC(=S)N1` (stereo not drawn), for which the relative survival (cellular ATP) is 10.1%.
For the compound `CC1=C(C#N)c2nc(N)c(C#N)c(C)c2/C1=C/c1ccc(-c2cccc(Cl)c2Cl)o1`, the relative survival (cellular ATP) is -6.8%.
As to `NC(=O)C1(N2CCCCC2)CCN(C(=S)Nc2ccc(Cl)cc2)CC1`, the relative survival (cellular ATP) was -1.2%.
For `O=c1[nH]c(=O)n(-c2ccc(Cl)cc2)c(O)c1/C=C1/C=CC=N1`, the relative survival (cellular ATP) is 64.8% (active).
With `CCCCc1ccc(/C=N/Nc2ccc([N+](=O)[O-])cc2)s1`, the relative survival (cellular ATP) was 5%.
In the case of `O=C1OC(c2ccc(NC(=O)C(F)(F)F)cc2)(c2ccc(NC(=O)C(F)(F)F)cc2)c2ccccc21`, the relative survival (cellular ATP) is 6.6%.
Next, `CC(N=Cc1ccccc1O)C12CC3CC(CC(O)(C3)C1)C2` (stereo not drawn): -0.1%.
Take `O=C(O)CCN1C(=O)/C(=C/c2ccc(-c3cc(Cl)ccc3Cl)o2)SC1=S`: the relative survival (cellular ATP) was 64% (active).
For the compound `CCOCCOCCN1C(=O)c2ccccc2C1=O`, the relative survival (cellular ATP) is 6.5%.
Consider `CC(=O)N(C1=C(Cl)C(=O)c2ccccc2C1=O)c1cccc(Br)c1`, for which the relative survival (cellular ATP) is 11.1%.
The figure for `COc1ccc(/C=C(/NC(=O)c2ccco2)C(=O)Nc2ccc(C(C)=O)cc2)cc1` is 2.4%.
For `O=C1/C(=C/c2ccc(F)cc2)SC(=S)N1c1ccc(F)cc1`, the relative survival (cellular ATP) is -1.4%.
Next, `CCOC1CC(c2ccccc2)=NN1c1ccccc1` (stereo not drawn): 2.7%; `COc1ccc(NC(=O)c2cccc(F)c2)cc1OC`: 24.8%.
With `COc1ccc(C2CC(=O)C3=C(C2)Nc2ccccc2NC3c2cccc(C)c2)cc1` (stereo not drawn), the relative survival (cellular ATP) was 102% (active).
The figure for `COc1cc(C2Nc3ccc4ccccc4c3C3=C2C(=O)CC(C)(C)C3)c(Br)cc1O` (stereo not drawn) is 1.3%; for `CC(C)(C)C(=O)CN1C2=NCCN2c2ccccc21` it is -3.6%; for `COc1ccc(N2C(=O)/C(=C/c3cc(C)n(-c4ccc([N+](=O)[O-])cc4)c3C)C(=O)NC2=S)cc1` it is -5.8%.
As for `O=C(COc1ccccc1)Nc1cccc(NC(=O)c2ccco2)c1`, the relative survival (cellular ATP) was 9%.
In the case of `CC(=O)Nc1ccc(C(=O)N2CCN(c3ccccc3)CC2)cc1`, the relative survival (cellular ATP) was -6.3%.
On to `CONC(=O)c1ccc(C(=O)c2cc(OC)ccc2OC)cc1`, for which the relative survival (cellular ATP) is 6.5%.
`Cc1cc(OCC(=O)Nc2ccccc2C(N)=O)cc(C)c1Cl`: the relative survival (cellular ATP) is 2.7%.
As for `COc1ccc(-c2cc(C(=O)Nc3c(C)cccc3C)c3ccccc3n2)cc1`, the relative survival (cellular ATP) is 0.1%.
Regarding `CN(C)c1cccc(C(=O)N2CCN(c3cccc(Cl)c3)CC2)c1`, the relative survival (cellular ATP) was -2.8%.
The figure for `Cc1c(C#N)c2nc3ccccc3n2c(=O)/c1=C\c1c(O)n(-c2ccc(Br)cc2)[nH]c1=O` is -1.2%.
Take `CCCCOc1ccccc1C1Nc2ccccc2NC2=C1C(=O)CC(c1ccc(OC)c(OC)c1)C2` (stereo not drawn): the relative survival (cellular ATP) is 76.5% (active).
Turning to `O=C(O)c1ccccc1C(=O)N1CCN(C(=O)c2ccccc2C(=O)O)CC1`, the relative survival (cellular ATP) is -0.9%.
For `O=c1[nH]c(=S)n(-c2cccc(Cl)c2)c(O)c1/C=C1/C=CC=N1`, the relative survival (cellular ATP) was 8.4%.
Regarding `CC1(C)CC(=O)C2=C(C1)Nc1ccccc1N(C(=O)Cc1ccccc1)C2c1cccc(F)c1` (stereo not drawn), the relative survival (cellular ATP) is 0.5%.
Next, `C/C(CC(=O)Nc1cccc2ccccc12)=N\NC(=O)c1ccoc1C`: 5.7%; `COc1cccc(/C=N/N2CCN(Cc3ccc(Cl)cc3)CC2)c1`: -4.1%; `Cn1nc(-c2ccc(Br)cc2)cc1N`: -2.2%.
Next, `CC(=O)Oc1ccc2occ(C(=O)c3ccc(C)cc3)c2c1`: -6.1%.
The figure for `NS(=O)(=O)c1ccc(CCNC(=O)c2cccs2)cc1` is -2.4%.
In the case of `O=C(Nc1ccc(Br)cn1)c1cc2n(n1)C(C(F)(F)F)CC(c1cccs1)N2` (stereo not drawn), the relative survival (cellular ATP) was -3.5%.
Next, `O=C(NCCC1=CCCCC1)c1cc(Cl)ccc1[N+](=O)[O-]`: 5.6%; `COc1cc(C2Nc3ccc(C(=O)c4ccccc4)cc3NC3=C2C(=O)CCC3)cc(OC)c1OC` (stereo not drawn): -2.2%; `O=C1C=CC(=O)N1Nc1c(Cl)cc(Cl)cc1Cl`: -7.8%.
With `O=C(NC(NC(=S)N1CCOCC1)C(Cl)(Cl)Cl)c1cccc([N+](=O)[O-])c1` (stereo not drawn), the relative survival (cellular ATP) is 0.9%.
For the compound `O=C(Nc1ccc(Cc2ccncc2)cc1)C(c1ccccc1)c1ccccc1`, the relative survival (cellular ATP) was 43.5%.
As for `CCO/N=C1/CC(c2ccccc2)Cc2onc(C)c21` (stereo not drawn), the relative survival (cellular ATP) was 13.2%.
Regarding `CCOC(=O)CCc1c(C)nc2c(C)c(-c3ccc(C)cc3)[nH]n2c1=O`, the relative survival (cellular ATP) is 8.2%.
Take `CC(C)(C)CC(C)(C)NC(=O)CSc1nc2ccccc2[nH]1`: the relative survival (cellular ATP) is 12.7%.
In the case of `CC(=O)C1=C(O)C(=O)N(CC2CCCO2)C1c1ccc(C(C)C)cc1` (stereo not drawn), the relative survival (cellular ATP) is -5.9%.
With `Cc1ccc(N2C(=O)/C(=C/c3sccc3C)SC2=S)cc1`, the relative survival (cellular ATP) was 9.2%.
Take `O=C(CCN1C(=O)c2cccc3cccc(c23)C1=O)OCCCc1ccncc1`: the relative survival (cellular ATP) was 5.7%.
`CC1(C)Nc2ccc(OC(=O)c3ccccc3Br)cc2-c2c1ssc2=S`: the relative survival (cellular ATP) is -1%.
In the case of `Cc1ccc(-c2[nH]ncc2/C=N/NC(=O)c2ccc(Br)cc2)cc1`, the relative survival (cellular ATP) was 3.5%.
Turning to `COc1cccc(OCCCCOc2ccccc2OC)c1`, the relative survival (cellular ATP) was 6%.
With `N#Cc1ccc(/C=N/Nc2nc(-c3ccccc3)cs2)cc1`, the relative survival (cellular ATP) is 5.1%.
As for `COc1ccc(Br)cc1-c1nc2nnc(C)n2[nH]1`, the relative survival (cellular ATP) is 7.4%.
Take `NC(=O)c1c(NC(=O)c2ccccc2F)sc2c1CCCCCC2`: the relative survival (cellular ATP) is 57.3% (active).
`CCOc1cc(C=C2C(=O)c3ccccc3C2=O)ccc1OCc1ccc(Cl)cc1Cl`: the relative survival (cellular ATP) is 11.4%.
The figure for `COc1cc(/C=N/n2cnnc2)cc(Br)c1OCCOc1ccc(C(C)(C)C)cc1` is 6.5%; for `CCCCCCCCC(=O)N/N=C/c1ccsc1C` it is 2.5%.
As to `NC(=O)c1c(NC(=O)c2ccc(Br)cc2)sc2c1CCCCCC2`, the relative survival (cellular ATP) is 3.1%.
For the compound `CCOc1cc(C=O)cc(I)c1OC(C)C`, the relative survival (cellular ATP) is 0.3%.
In the case of `COc1ccc(C(=O)Nc2sc3c(c2C(N)=O)CCCC3)cc1`, the relative survival (cellular ATP) is 13.7%.
Regarding `Cc1nnc(N2C(=O)c3ccc(-c4nc5ccccc5c(=O)o4)cc3C2=O)s1`, the relative survival (cellular ATP) is 5.9%.
On to `O=C1S/C(=C/c2ccccc2F)C(=O)N1CNc1ccccc1Br`, for which the relative survival (cellular ATP) is 2.5%.
Take `O=C1NC(=S)S/C1=C\c1ccccc1OS(=O)(=O)c1ccc([N+](=O)[O-])cc1`: the relative survival (cellular ATP) was 3.7%.
Regarding `O=C(NCc1ccncc1)c1cccc([N+](=O)[O-])c1`, the relative survival (cellular ATP) is 2.2%.
As for `O=C(NNC(=O)c1cc(NC(=O)c2ccc([N+](=O)[O-])cc2)cc(C(=O)NNC(=O)c2ccccc2)c1)c1ccccc1`, the relative survival (cellular ATP) is 10%.
As for `O=c1nc2cc3[nH]c4c(=O)c5ccccc5c4[nH]c3cc2n1`, the relative survival (cellular ATP) is 12.2%.
For `CCOc1cc(OCC)cc(C(=O)Nc2cc3nn(-c4ccc(OC)cc4)nc3cc2C)c1`, the relative survival (cellular ATP) was 4.3%.
`CC1=C(C(=O)Nc2ccccc2)C(c2ccco2)N2C(=O)CSC2=N1` (stereo not drawn): the relative survival (cellular ATP) is 2.3%.
Regarding `NS(=O)(=O)c1cccc(C(=O)Nc2ccc([N+](=O)[O-])cc2)c1`, the relative survival (cellular ATP) was 4.7%.
For `COC(=O)C1=CNC=C(C(=O)OC)C1c1cc(C)ccc1C`, the relative survival (cellular ATP) is 10%.
In the case of `CCN(C(=O)c1sc(NC(=O)c2ccc(Cl)cc2)c(C#N)c1C)C1CCCCC1`, the relative survival (cellular ATP) was 2.3%.
Consider `COc1ccc(CN2CCN(C(=O)c3cccc(Cl)c3)CC2)cc1OC`, for which the relative survival (cellular ATP) was 2.9%.
Next, `CCSc1nnc2c(n1)OC(c1ccc(-c3ccc(Cl)cc3)o1)Nc1ccccc1-2` (stereo not drawn): 4.5%; `CN(C1=NS(=O)(=O)c2ccccc21)c1ccccc1`: 3.5%.
